The source made the active and inactive calls.

The test system of test [1] is Human papillomavirus type 1a protein E7 (residues 44-93). Put plainly: HPV1a E7 fragment binders on microarrays, primary screen, biochemical, small-molecule microarray, residues 44-93, 635 nm fluorescence (AID 1108).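 Also: E7 fragment applied at 1 µg/mL in TBST for 1 h at 4 C; score combines spot fluorescence with its signal to noise ratio.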 The following applies: small-molecule microarray binding, fluorescence 635 nm; higher = more signal.
A short description of test [2]: modulators of HCV replicon luciferase signal, primary screen, HCV replication inhibitor project, Huh7 cells, luciferase reporter (AID 1109).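 Also: huh7 hepatoma cells harbouring a luciferase neomycin HCV replicon reporter; luciferase luminescence as measure of HCV replicon replication; test concentration not given here.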 The following applies: 48 h, higher = more signal.
For test [3], the target named is Left-right determination factor 2 (Homo sapiens) (UniProt O00292). Put plainly: LEFTY2 binders on small-molecule microarrays, primary screen, biochemical, small-molecule microarray, 635 nm fluorescence scan (AID 1110). The following applies: LEFTY2 binding, higher = more signal.
Test [4] has as its target Calmodulin-1 (Homo sapiens) (UniProt P0DP23). Description: CALM1 binders on microarrays, EGTA buffer, profiling panel, biochemical, small-molecule microarray, Cy5-labelled CALM1 (AID 1111).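 Also: labelled calmodulin applied in Tris saline Tween buffer holding calcium plus EGTA and DTT.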 To be noted: Cy5-CALM1 binding fluorescence, higher = more signal.
For test [5] the target is unchanged. Put plainly: calcium-bound CALM1 binders on microarrays, profiling panel, artefact control for SMM control-protein annotation, biochemical, small-molecule microarray, Cy5-labelled CALM1, plus calcium (AID 1112).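 Also: score merges spot fluorescence with signal to noise from triplicate slides.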 To be noted: Cy5-CALM1 binding fluorescence, higher = more signal.
A short description of test [6]: small-molecule microarray binders of probe aWnt5a, primary screen, biochemical, biotinylated probe, 635/667 nm fluorescence (AID 1113).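 Also: score merges 667 nm fluorescence intensity with signal-to-noise per printed feature.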 To be noted: higher = more signal.
Test [7] is described as follows: small-molecule microarray binders of probe aShh, primary screen, biochemical, biotinylated probe, 635/667 nm fluorescence (AID 1114).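 Also: probe is biotin-labelled aShh protein from a stem cell growth factor screen; measures binding of labelled protein to compounds printed on the slide; score merges feature fluorescence at 667 nm with signal-to-noise.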 The following applies: higher = more signal.
A short description of test [8]: small-molecule microarray binders of probe aNog, primary screen, biochemical, biotinylated probe, 635/667 nm fluorescence (AID 1115).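 Also: probe is biotinylated aNog protein used at 0.15 µg/mL for 1 h at 4 C; z-score combines 667 nm fluorescence of each spot with its signal to noise.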 The following applies: higher = more signal.
The target in test [9] is Torsin-1A-interacting protein 1 (Homo sapiens) (UniProt Q5JTV8). Description: LAP1 binders from COS7 cell lysate, primary screen, small-molecule microarray, 635/667 nm fluorescence (AID 1116). The following applies: COS7-hLAP1 lysate binding, 635 nm fluorescence, higher = more signal.
Test [10] addresses Alpha-bungarotoxin (Bungarus multicinctus) (UniProt P60615). Put plainly: alpha-bungarotoxin binders on microarray, profiling panel, artefact control for SMM control protein annotation, biochemical, small-molecule microarray, Alexa647 label, 635/667 nm fluorescence (AID 1117). To be noted: alpha-BTX-A647 binding fluorescence, higher = more signal.
For a further test, the target named is Albumin (Bos taurus) (UniProt P02769). Put plainly: bovine serum albumin binders on microarray, profiling panel, artefact control for SMM control protein annotation, biochemical, small-molecule microarray, Alexa647 label, 635/667 nm fluorescence (AID 1118).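 Also: score merges 667 nm emission intensity and signal-to-noise per printed compound spot.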 The following applies: BSA-A647 binding, fluorescence 635 nm, higher = more signal.
A short description of test [11]: small-molecule microarray binders of probe aXIP, primary screen, biochemical, NeuroSMM set, 635/667 nm fluorescence (AID 1119).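 Also: probe is the protein aXip251-270 applied at 1 µg/mL to compound-printed slides; binding of probe to printed compounds measured as 667 nm fluorescence plus signal to noise.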 The following applies: higher = more signal, called active from +8 up or from −8 down.
Test [12] can be described thus: small-molecule binders of probe aNOTCH3, primary screen, biochemical, small-molecule microarray, 635/667 nm fluorescence (AID 1120).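 Also: probe is a biotin-tagged antibody raised against NOTCH3 rather than NOTCH3 protein; score merges spot fluorescence near 667 nm with spot signal to noise.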 To be noted: higher = more signal.
Test [13] in a line: small-molecule binders of probe aNOTCH2, primary screen, biochemical, small-molecule microarray, 635/667 nm fluorescence (AID 1121).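 Also: score merges feature fluorescence read at 667 nm with its signal to noise.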 The following applies: higher = more signal.
The target of test [14] is Carbonic anhydrase 2 (Homo sapiens) (UniProt P00918). Put plainly: CAII small-molecule binders, profiling panel, biochemical, small-molecule microarray, Alexa647-labelled CAII (AID 1122). The following applies: CAII-A647 binding fluorescence, higher = more signal.
Test [15] is described as follows: COS7 lysate on small-molecule microarray, probe aHis, 635 nm (AID 1123).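 Also: z-score combines 667nm fluorescence intensity with signal-to-noise per printed compound spot.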 The following applies: COS7 cell lysate, fluorescence, higher = more signal.
A short description of test [16]: compound binding in COS7 lysate, probe aLAP1, primary screen, cell lysate, small-molecule microarray (AID 1124).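 Also: lysate comes from COS7 cells expressing LAP1 and is applied at 0.3 µg/mL; score merges spot fluorescence near 667 nm with signal-to-noise over triplicate slides.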 The following applies: probe aLAP1, fluorescence, higher = more signal.
In another test the test system is Sam68 (KHDRBS1). Description: Sam68 small-molecule binders, primary screen, biochemical, small-molecule microarray, 635 nm fluorescence (AID 1125).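 Also: score merges 667 nm channel intensity with signal to noise over triplicate slides.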 The following applies: small-molecule microarray binding, higher = more signal.
The subject of test [17] is Chordin-like protein 2 (CHRDL2). Put plainly: CHRDL2 small-molecule binders, primary screen, biochemical, small-molecule microarray, 635 nm fluorescence (AID 1126).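 Also: printed compound slides probed with Chrdl2 protein at 4 µg/mL for 1 h at 4 C; score merges 667 nm emission intensity with signal to noise over three replicate slides.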 To be noted: small-molecule microarray binding, fluorescence 635 nm; higher = more signal.
Test [18] concerns the target Concanavalin-A (Canavalia ensiformis) (UniProt P02866). Put plainly: ConA small-molecule binders, primary screen, artefact control for SMM control protein annotation, biochemical, small-molecule microarray, Alexa647 label, 635 nm (AID 1127).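 Also: z combines 667 nm emission intensity with signal-to-noise across three replicate slides.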 To be noted: ConA-A647 binding fluorescence, higher = more signal.

Sequence of Alpha-bungarotoxin (Bungarus multicinctus) (P60615 whole entry, looked up): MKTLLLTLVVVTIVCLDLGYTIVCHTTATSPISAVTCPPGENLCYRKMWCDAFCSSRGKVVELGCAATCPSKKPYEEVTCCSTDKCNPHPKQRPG
Sequence of Left-right determination factor 2 (Homo sapiens) (O00292 whole entry, looked up): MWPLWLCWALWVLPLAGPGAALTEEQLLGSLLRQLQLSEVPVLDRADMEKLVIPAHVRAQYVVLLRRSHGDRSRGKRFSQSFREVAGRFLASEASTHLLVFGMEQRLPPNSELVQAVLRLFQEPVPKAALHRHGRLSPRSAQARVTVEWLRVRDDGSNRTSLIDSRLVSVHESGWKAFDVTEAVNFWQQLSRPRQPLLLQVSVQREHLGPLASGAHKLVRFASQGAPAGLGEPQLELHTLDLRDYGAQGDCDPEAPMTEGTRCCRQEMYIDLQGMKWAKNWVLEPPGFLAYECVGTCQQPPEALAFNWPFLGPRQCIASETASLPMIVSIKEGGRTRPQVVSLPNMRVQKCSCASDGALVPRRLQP
Sequence of Torsin-1A-interacting protein 1 (Homo sapiens) (Q5JTV8 whole entry, looked up): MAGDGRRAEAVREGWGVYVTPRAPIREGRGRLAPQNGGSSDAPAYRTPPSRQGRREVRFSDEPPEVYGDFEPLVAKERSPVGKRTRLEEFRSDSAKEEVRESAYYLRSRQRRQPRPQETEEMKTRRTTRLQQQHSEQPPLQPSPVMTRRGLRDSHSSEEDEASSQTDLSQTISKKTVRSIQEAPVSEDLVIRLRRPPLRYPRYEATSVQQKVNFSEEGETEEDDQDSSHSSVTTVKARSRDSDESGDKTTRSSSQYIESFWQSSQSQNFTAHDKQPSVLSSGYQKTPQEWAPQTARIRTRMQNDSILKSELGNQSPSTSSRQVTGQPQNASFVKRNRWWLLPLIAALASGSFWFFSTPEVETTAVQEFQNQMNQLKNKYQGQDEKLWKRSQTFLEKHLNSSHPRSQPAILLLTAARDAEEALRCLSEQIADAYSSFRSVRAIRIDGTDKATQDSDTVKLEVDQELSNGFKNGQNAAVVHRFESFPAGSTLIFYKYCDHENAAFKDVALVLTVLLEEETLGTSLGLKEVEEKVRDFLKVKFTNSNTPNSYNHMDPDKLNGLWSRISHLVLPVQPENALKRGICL
Sequence of Albumin (Bos taurus) (P02769 whole entry, looked up): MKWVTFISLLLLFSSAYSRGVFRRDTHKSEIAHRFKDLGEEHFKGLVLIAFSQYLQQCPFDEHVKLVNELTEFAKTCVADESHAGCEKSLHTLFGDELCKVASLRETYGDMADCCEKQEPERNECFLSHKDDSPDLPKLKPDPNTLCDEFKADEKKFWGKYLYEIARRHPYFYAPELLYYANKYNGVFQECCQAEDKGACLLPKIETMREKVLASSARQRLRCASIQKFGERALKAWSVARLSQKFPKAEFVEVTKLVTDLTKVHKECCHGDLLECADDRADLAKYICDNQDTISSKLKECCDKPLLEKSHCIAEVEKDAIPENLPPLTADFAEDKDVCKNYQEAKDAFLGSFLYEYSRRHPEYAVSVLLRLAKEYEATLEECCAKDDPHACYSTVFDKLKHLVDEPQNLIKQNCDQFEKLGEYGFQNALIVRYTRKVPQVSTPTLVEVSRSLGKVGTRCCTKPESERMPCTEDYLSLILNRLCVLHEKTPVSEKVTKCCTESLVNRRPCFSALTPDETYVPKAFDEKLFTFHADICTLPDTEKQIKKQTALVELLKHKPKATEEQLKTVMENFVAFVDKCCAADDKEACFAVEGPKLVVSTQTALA
Sequence of Concanavalin-A (Canavalia ensiformis) (P02866 whole entry, looked up): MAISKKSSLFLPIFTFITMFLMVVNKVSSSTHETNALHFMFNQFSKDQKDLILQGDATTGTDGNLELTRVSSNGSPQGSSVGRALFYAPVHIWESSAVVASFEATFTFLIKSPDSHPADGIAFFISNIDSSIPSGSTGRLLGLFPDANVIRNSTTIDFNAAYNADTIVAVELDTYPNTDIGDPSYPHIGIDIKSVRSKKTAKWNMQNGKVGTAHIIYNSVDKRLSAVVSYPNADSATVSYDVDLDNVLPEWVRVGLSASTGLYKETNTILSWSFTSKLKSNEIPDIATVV

Turning to `COCCOC(=O)N1C(=O)[C@@]2(c3cc(C#CC4(O)CCCCCC4)ccc31)[C@H](C(=O)N1CCc3cc(OC)c(OC)cc3C1)[C@H]1C(=O)O[C@H](c3ccccc3)[C@H](c3ccccc3)N1[C@@H]2c1ccccc1OCCO`, the composite z-score was 1.04 in test [1]; 1.17 in test [3]; 1.02 in test [4]; -0.386 in [5]; 0.205 in [6]; 0.261 in test [7]. The composite z-score in [8] was 0.0158; in [9], 0.447; in [10], 1.46; with Albumin (Bos taurus), -0.499; in [12] it was 0.382; in [13] it was 0.0521. Also, the composite z-score in test [14] was 0.435; in test [15], 0.29; in [16], 0.221; in the test with Sam68 (KHDRBS1), 1.29; in test [17], 1.02; in [18], 1.17. In test [2], this molecule registered a z-score of -2.18. In addition, the composite Z-score in [11] is 0.141 (inactive).
Turning to `C=CC[C@]1(C(=O)N(C)C)N=C(c2ccc(OCCCO)cc2)O[C@H]1c1ccccc1`, the composite z-score is 1.46 in test [1]; -0.309 in [3]; 1.57 in test [4]; 0.19 in test [5]; 0.224 in test [6]; 0.33 in [7]. The composite z-score in [8] was 1.15; in [9], 0.765; in test [10], 1.25; in the test with Albumin (Bos taurus), 0.641; in test [12], 0.297; in [13], -0.124. The composite z-score in test [14] is 0.687; in test [15], 2.93; in test [16] it was 0.795; in the test with Sam68 (KHDRBS1) it was 1.26; in test [17], -0.336; in [18], 0.999. In test [2], the z-score is -2. Moreover, the composite Z-score in test [11] is -0.001 (inactive).
Take `COCCCNC(=O)[C@@]1(Cc2ccccc2N=[N+]=[N-])N=C(c2ccc(OCCCO)cc2)O[C@H]1c1ccccc1CN=[N+]=[N-]`: the composite z-score is 1.44 in test [1]; 0.0627 in [3]; 0.941 in test [4]; 0.0507 in test [5]; 0.0676 in test [6]; 0.551 in test [7]. Besides, the composite z-score in test [8] came to 1.47; in test [9], 1.54; in test [10], 1.71; with Albumin (Bos taurus) it was 0.771; in [12], 0.315; in test [13], 0.034. For the same molecule, the composite z-score in test [14] is 0.697; in test [15], 2.69; in test [16], 0.565; in the test on Sam68 (KHDRBS1) it was 1.29; in [17], -0.508; in [18], 1.01. Besides, the z-score in [2] is -2.86. The composite Z-score in test [11] was 0.103 (inactive).
`O=C(CS)NCCCCCNC(=O)[C@@H]1C[C@@H]2C(=O)N3CCC[C@H]3C(=O)N2[C@@H]1c1ccc(O)cc1`: the composite z-score in test [1] is 0.922; in test [3], 0.0978; in test [4], 0.195; in test [5], 0.194; in [6], -0.0758; in test [7] it was 0.499. Also, the composite z-score in test [8] was -0.152; in [9] it was 0.375; in test [10] it was 0.542; in the test with Albumin (Bos taurus), -0.683; in test [12], -0.0587; in test [13], -0.151. Further, the composite z-score in [14] was 0.636; in [15], 1.86; in test [16] it was 0.363; in the test with Sam68 (KHDRBS1), 0.928; in [17], -0.0012; in test [18], 1.15. The z-score in [2] turned out to be 0.0311. In [11], the composite Z-score was 0.647 (inactive).
As for `C=CC[C@@]1(C(=O)NCCN2CCOCC2)N=C(c2ccc(OCCCO)cc2)O[C@@H]1c1ccccc1`, the composite z-score in [1] is 1.46; in [3] it was 0.902; in [4], -0.0984; in test [5], -0.0501; in [6], 0.0873; in test [7] it was -0.0093. The composite z-score is 1 in test [8]; 1.06 in test [9]; 0.991 in [10]; 0.262 with Albumin (Bos taurus); 0.291 in test [12]; -0.0907 in test [13]. Moreover, the composite z-score was found to be 0.673 in test [14]; 2.52 in test [15]; 0.871 in test [16]; 1.12 in the test with Sam68 (KHDRBS1); 1.4 in [17]; 0.608 in test [18]. This molecule came in with a z-score in test [2] of -1.34. Also, the composite Z-score in test [11] is -0.288 (inactive).
Turning to `[N-]=[N+]=NCc1ccccc1C[C@@]1(C(=O)NCCN2CCOCC2)N=C(c2ccc(OCCCO)cc2)O[C@@H]1c1ccccc1CN=[N+]=[N-]`, the composite z-score was determined as 1.42 in test [1]; 0.461 in test [3]; 1.68 in test [4]; 0.191 in [5]; 0.0037 in test [6]; 0.199 in test [7]. Besides, the composite z-score in [8] was determined as 0.291; in test [9] it was 0.272; in [10] it was 1.04; with Albumin (Bos taurus), 0.511; in [12], 0.338; in [13], 0.12. For the same molecule, the composite z-score amounted to 0.568 in test [14]; 2.23 in test [15]; 0.0232 in [16]; 1.31 with Sam68 (KHDRBS1); 0.139 in [17]; 1.06 in test [18]. For the same molecule, in test [2], the z-score is -2.7. Further, the composite Z-score in [11] was -0.0957 (inactive).

(Values after PubChem BioAssay.)
